# Screens: PubChem BioAssay, National Center for Advancing Translational Sciences (NCATS)
# The list is not random: actives were taken first. Their share in the collection is about 12%.
# JMJD2A Tudor inh = inhibitors of human JMJD2A Tudor domain | actives 4.4% (n = 390,000) | AlphaScreen JMJD2A-Tudor / H3K4me3 peptide binding | O75164 | Potency, µM (doses to about 114 µM), for inactives: at the top dose activity change, negative = inhibition, most hits filed as inhibitors; also: % is scaled to controls: 0 for no effect and ±100 for the full control effect; nearly all actives have a fitted effect of over 50% in size
# Sfp inh = inhibitors of Bacillus subtilis Sfp phosphopantetheinyl transferase; Potency, µM, without a hit: largest response in the series, negative = inhibition, usual class: inhibitors; Biochemical Sfp PPTase activity, qHTS; Q9F4F7; actives 3.5% (n = 310,000);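 also: the enzyme is Sfp with the accession as filed and its product quenches rhodamine fluorescence; 0% = enzyme reaction without inhibitor and -100% = no enzyme wells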
#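 Reaction rates are the 30-min fluorescence difference (ex 525, em 598 nm) in wells containing 15 nM Sfp, 5 uM rhodamine-CoA and 12.5 uM BHQ-2-YbbR at pH 7.6 with 10 mM MgCl2.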
# G9a block = G9a (human) methyltransferase inhibition | Q96KQ7 | G9a H3K9 monomethylation, AlphaScreen, 2 h | Potency, µM (highest dose often 102 µM), inactives show at the highest dose activity, negative = inhibition, actives largely listed as inhibitors | actives 8.8% (n = 350,000) | AID 504332; also: % is scaled to controls: 0 for no effect and ±100 for the full control effect; nearly all actives have a fitted effect of over 75% in size
# Target sequence (Q96KQ7 913-1193 limits assumed): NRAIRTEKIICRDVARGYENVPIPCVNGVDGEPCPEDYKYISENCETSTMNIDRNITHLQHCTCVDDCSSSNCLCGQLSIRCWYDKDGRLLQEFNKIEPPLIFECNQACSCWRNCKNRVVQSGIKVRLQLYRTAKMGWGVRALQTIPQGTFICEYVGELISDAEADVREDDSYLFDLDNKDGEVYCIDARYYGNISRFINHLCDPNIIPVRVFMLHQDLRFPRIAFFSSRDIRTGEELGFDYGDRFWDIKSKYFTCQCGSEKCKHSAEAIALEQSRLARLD
#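 Quantitative HTS format: methyltransferase activity on a biotin-tagged H3K9 peptide is measured by AlphaScreen, using a rabbit anti-monomethyl-H3K9 antibody with streptavidin donor and anti-IgG acceptor beads. Final levels are 20 nM enzyme, 500 nM peptide, 20 uM SAM; 2 h RT.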
# HP1b chromo inh = inhibitors of HP1-beta chromodomain binding to methylated histone tails; actives 0.56% (n = 390,000); Potency, µM (titrated, usually from 114 µM), inactives show at the top dose activity change, negative = inhibition, actives largely listed as inhibitors; AlphaScreen HP1-beta / biotin-H3K9me3 peptide binding; also: nearly all actives have a fitted effect of over 70% in size
# Target sequence (P83916 whole entry, looked up): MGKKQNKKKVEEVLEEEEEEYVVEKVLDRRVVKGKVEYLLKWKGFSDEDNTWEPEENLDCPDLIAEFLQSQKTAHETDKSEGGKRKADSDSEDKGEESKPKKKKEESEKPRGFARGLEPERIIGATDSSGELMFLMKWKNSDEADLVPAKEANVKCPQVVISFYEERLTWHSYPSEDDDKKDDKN
#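 Compound inhibition of the preformed complex between 50 nM HP1-beta and 50 nM biotinylated H3K9me3 peptide was read by AlphaScreen. Buffer was PBS pH 7.4 with 0.01% Tween-20. Incubations ran 30 min at room temperature, with 10 ug/mL donor/acceptor beads.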
# BAZ2B inh = blocks human BAZ2B; Potency, µM (top dose mostly 114 µM), for inactives: top-dose activity change, negative = inhibition, usual class: inhibitors; actives 4.4% (n = 360,000); AlphaScreen BAZ2B-H3K14Ac peptide displacement; also: % is scaled to controls: 0 for no effect and ±100 for the full control effect; nearly all actives have a fitted effect of over 60% in size
#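 BAZ2B 50 nM plus b-H3(5-23)K14Ac 50 nM, PBS pH 7.4/0.01% Tween-20, 30 min RT; compound added (max 110 uM), 30 min RT; streptavidin donor/Ni-chelate acceptor beads 10 ug/mL final, 20 min dark; AlphaScreen read.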
# Starred values were filed as active, the others as inactive; u = inconclusive; x = no result shown; [ ] = dose if it differs, or a comment. Calls follow the shape of the dose curve; as a rule, active = well fitted curve in the direction sought with a large enough effect; inconclusive = small, poorly fitted or top-dose-only effect, or another doubt; inactive = no such curve, though single readings can be large; an effect the other way counts as inactive or inconclusive. Potency is read from the fitted curve at half-maximal effect.
SMILES,JMJD2A Tudor inh,Sfp inh,G9a block,HP1b chromo inh,BAZ2B inh
O=C(NNC(=S)Nc1ccccc1)c1cccnc1,-11.9%,5.3%,56.2µM*,37.5%,-22.9%
CC1=NN=C(c2ccccc2)C(c2c[nH]c3ccccc23)N1O (centres undefined),-18.8%,27.0%,u,-9.9%,-10.5%
CCCn1c(/C=C/c2ccccc2)nc2ccccc21,110.3%,u,71.1%[59 µM],169.6%,156.5%
CC(C)Oc1ccc(Cc2cnc(=S)[nH]c2N)cc1,-15.2%,4.5%,50.1µM*,39.6%,-17.6%
COC(=O)[C@@]1(Cc2ccc(OC)cc2)[C@H]2c3cc(C(=O)N(C)C)n(CCc4ccc(O)c(OC)c4)c3C[C@H]2CN1C(=O)c1ccccc1,x,20.7%,x,x,x
Cc1cc(C)n(C(=O)c2cc([N+](=O)[O-])cc([N+](=O)[O-])c2)n1,-36.2%,-4.8%,70.8µM*,-25.3%,u
O=C1C(Cl)=C(N2CCC(C(=O)O)CC2)C(=O)c2ccccc21,-25.8%,u,50.1µM*,-2.6%,u
O=C1NC2(CCc3ccccc32)C(=O)N1CCOc1ccc(Cl)cc1 (centres undefined),-3.0%,0.3%,2.9%,19.2%,1.6%
Cc1ccc(C(C)C)cc1OCCCCN1CCCC1,17.8µM*,u,10µM*,u,50.1µM*
O=C(C[n+]1cccc2ccccc21)c1ccc([N+](=O)[O-])cc1,28.2µM*,-3.7%,u,-16.6%,-31.5%
O=C(CSc1nnc(Nc2ccccc2)s1)NCc1cccs1,-4.5%,5.8%,39.8µM*,30.6%,0.2%
O=C(/C=C\c1ccco1)c1ccc(NC(=O)c2ccco2)cc1,50.1µM*,10µM*,22.4µM*,u,44.7µM*
CN(C)CCCN(C(=O)CCOc1ccccc1)c1nc2c(F)cccc2s1,-31.5%,50.1µM*,22.4µM*,22.7%,x
Cc1cccc(NC(=O)CNC(=O)CCNC(=O)c2ccc(C(C)(C)C)cc2)c1C,-4.4%,x,2.9%[12.7 µM],35.9%,6.1%
Cc1ccc(-n2nc(C(=O)NCCN(C)C)c(=O)n(C)c2=O)cc1,-15.0%,x,6.3%[59 µM],12.4%[57 µM],-11.3%
Cc1cc(C)n2nc(SCn3nnc4ccccc4c3=O)nc2n1,-12.3%,3.8%,-28.3%,36.1%,-1.1%
C/C=C/c1ccc(OCCCN2C(=O)NC(C)(C)C2=O)c(OC)c1,-12.2%,8.3%,13.9%,23.2%,-5.9%
Cc1c(C(=O)Nc2ccc(OCc3ccccc3)cc2)cccc1[N+](=O)[O-],-1.9%,-22.5%,x,34.2%,-1.8%
CC1(C)Cc2[nH]c(=O)c(C#N)cc2CS1,1.8%,8.9%,31.6µM*,25.1%,8.4%
Brc1ccccc1OCCCCN1CCCCC1,-10.0%,1.0%,25.1%,20.9%,4.5%
COc1cc(/C=N/n2c(-c3cc(C)[nH]n3)n[nH]c2=S)ccc1O,u,50.1µM*,3.98µM*,46.7%,-26.8%
Cc1ccc(CN2CCN(C(=O)c3ccncc3)CC2)cc1,7.94µM*,u,8.91µM*,u,22.4µM*
COc1ccc(C(=O)N/C(=C\c2cn(C)c3ccccc23)C(=O)NCCN2CCOCC2)cc1OC,21.0%,-21.5%,50.1µM*,42.8%,u
COc1ccc(NC(=O)C2CCCN(S(=O)(=O)c3ccc4[nH]c(=O)ccc4c3)C2)cc1Cl (centres undefined),-2.6%,x,-37.2%[59 µM],34.8%,-15.6%
Cc1cccc(Nc2nc(C)nc3c2oc2ccccc23)c1,-15.4%,u,79.4µM*,27.5%,u
SMILES,JMJD2A Tudor inh,Sfp inh,G9a block,HP1b chromo inh,BAZ2B inh
Cc1nc(Cl)sc1C(=O)Nc1cccc(C(F)(F)F)c1,0.0%,x,x,87.4%,x
CCOc1ccccc1CN1CCc2nc(N3CCN(c4ccccc4F)CC3)ncc2C1,79.4µM*,x,u,-5.2%,56.2µM*
COC(=O)C(C)SC1=N/C(=C/c2ccc(-n3cncn3)cc2)C(=O)N1 (centres undefined),1.0%,11.5%,1.5%,47.9%,-24.9%
Cn1c(=O)n(C)c2cc([N+](=O)[O-])c(N3CCN(C(=O)c4cccc(Cl)c4)CC3)cc21,-23.4%[57.1 µM],8.7%,19.1%[59 µM],1.0%,56.2µM*
CCc1cccc(NC(=O)CSC2=NS(=O)(=O)c3ccccc32)c1,-19.0%,14.1µM*,8.91µM*,21.6%,-7.8%
CC(=O)N=c1sc2nc3ccccc3nc2n1N(C(C)=O)C(C)=O,7.94µM*,44.7µM*,u,u,50.1µM*
COc1ccccc1OC(=O)c1ccc2nsnc2c1,-6.0%,-6.5%,15.8%[12.7 µM],28.9%,9.9%
CCOC(=O)[C@H]1[C@H]2COc3ccc(Cl)cc3[C@@H]2N2C(=O)c3cc(F)c(F)cc3NC(=O)[C@@]12C,-16.6%,x,27.1%[2.33 µM],16.2%,0.1%
Cc1ccc(NC(=O)CSCC(=O)N(C)CC(=O)Nc2cccc3ccccc23)cc1,-10.5%,x,14.6%[59 µM],-4.5%,-8.9%
CN(Cc1ccccc1F)c1nc(-c2cccnc2)nc2ccccc12,-2.1%,-27.1%,-29.4%,74.6%,1.7%
CCCC(=O)Nc1nnc(-c2ccco2)s1,-12.2%,31.6µM*,-6.4%[12.7 µM],32.5%,-14.3%
C=CCNC(=O)c1ccc(OC)cc1,-0.7%,14.9%,11.6%,23.4%,4.6%
O=C1C=CC(=O)N1c1cccc(-c2ccccc2)c1,50.1µM*,1.78µM*,1µM*,31.6µM*,11.8%
CCCCn1nc2cc(C(=O)NCc3ccc(OC(F)(F)F)cc3)ccc2c1OC,u,10.1%,0.9%[59 µM],38.8%,8.0%
O=C(NNC(=S)NC(=O)c1cccnc1)c1ccccc1,u,-0.2%,28.2µM*,0.9%,4.5%[57.1 µM]
O=C(O)CSc1ncnc2sc3c(c12)CCCC3,-12.4%,-21.5%,x,7.3%,5.1%
CC(C)(C)c1ccc(C(=O)N2CCN(S(=O)(=O)c3ccc(Br)s3)CC2)cc1,-20.6%,x,29.0%[12.7 µM],29.2%,-24.2%
CCN(CC)c1ccc(S(=O)(=O)N2CCOCC2)cc1NC(=O)CSC(=S)N1CCCC1,u,25.1µM*,7.94µM*,6.9%,-23.9%
O=C(CSc1nnc(-c2ccc(C(F)(F)F)cn2)o1)Nc1cccc(Cl)c1,-10.0%,0.7%,29.4%,20.8%,50.1µM*
O=C(COC(=O)c1ccc(S(=O)(=O)N2CCCCC2)cc1)NCc1ccco1,u,3.1%,u,u,x
CC1(C)OC(=O)C2(Cc3cc([N+](=O)[O-])ccc3N3CCCCCC32)C(=O)O1 (centres undefined),-21.3%,x,x,27.3%,x
